# Screens (PubChem)
# Hits are enriched below; roughly 21% of the tested compounds scored in any of these assays.
# CHX counter – affects cycloheximide protein synthesis inhibition readout, counter-screen. cell reporter, cycloheximide protein synthesis inhibition counterscreen. max response, %. 12% of 300,000 active; in the data active = max response mostly above about 13%, no sharp cut-off; inactive = mostly below about 14%; note: read at 38.3 µM for the half of the compounds with a filed dose
# Pf growth 48h – inhibits P. falciparum growth in the first generation, 48 h; Potency, µM (highest dose often 28.7 µM), actives largely listed as inhibitors; 5.9% of 310,000 active; P. falciparum luciferase growth in erythrocytes, 48 h
#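 Erythrocytes infected with P. falciparum carrying an integrated firefly luciferase reporter (2% hematocrit, 0.1% parasitemia final) were exposed to compounds in RPMI 1640 with 0.5% Albumax at 37 C, 5% CO2. Growth inhibition was scored as reduced luminescence.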
# NS1 inh – blocks influenza NS1 protein function. Potency, µM (doses to about 46.1 µM). 0.4% of 270,000 active. AID 2326; calls by dose curve; note: actives are rising curves; nearly all actives have a fitted effect of over 50% in size
#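 In this qHTS, NS1 from influenza A is expressed in budding yeast, where it slows growth. Cells are switched from glucose to 2% galactose medium (pH 6.0, -URA), treated with compound, and growth recovery is read at OD600.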
# Pf growth 96h – P. falciparum growth inhibition at 96 hour, primary screen for plastid delayed-death inhibitors | P. falciparum luciferase reporter growth, 96 h | Potency, µM (highest dose often 28.7 µM), actives largely listed as inhibitors | 6.9% of 320,000 active
#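 Cell-based qHTS: luciferase-tagged P. falciparum in erythrocytes (2% hematocrit, 0.05% parasitemia final) incubated with compounds for 96 hours, 37 C, 5% CO2; luciferase detection reagent then added and luminescence measured.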
# Giardia FBPA inh – inhibitors of Giardia lamblia fructose-1,6-bisphosphate aldolase; Potency, µM (doses to about 59.6 µM), actives largely listed as inhibitors; purified Giardia FBPA; AID 2451; 0.71% of 290,000 active; note: nearly all actives have a fitted effect of over 55% in size
# Target sequence (A8B2U2 whole entry, looked up): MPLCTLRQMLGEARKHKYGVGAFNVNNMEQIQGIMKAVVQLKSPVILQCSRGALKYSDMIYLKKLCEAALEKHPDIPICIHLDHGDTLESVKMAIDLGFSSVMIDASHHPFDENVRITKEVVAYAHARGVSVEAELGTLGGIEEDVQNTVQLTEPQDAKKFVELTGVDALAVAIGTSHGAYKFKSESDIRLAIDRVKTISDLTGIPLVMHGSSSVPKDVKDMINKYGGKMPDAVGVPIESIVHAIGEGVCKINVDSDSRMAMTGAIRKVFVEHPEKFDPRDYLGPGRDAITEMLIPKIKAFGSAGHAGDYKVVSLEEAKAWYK
#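 Giardia FBPA (40 nM reagent) was preincubated 10 min at RT with compound (up to 57.5 uM final), then substrate plus GAPDH/TPI/NAD/arsenate coupling system with diaphorase/resazurin was added; resorufin fluorescence (525/598 nm) was read after 20 min.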
# Shiga toxin inh – Shiga toxin inhibition | inhibition, % at 38.7 µM | 9.2% of 290,000 active | AID 2315 | Vero cells, Shiga toxin protein synthesis inhibition reporter; in the data active = inhibition mostly above about 28%, no sharp cut-off; inactive = mostly below about 43%
# Numbers stand for hits; n = inactive; u = inconclusive; x = no result given; + = active, no number; [ ] = remark or other dose. Unless noted, calls come from the whole dose curve; as a rule, active = well fitted curve in the direction sought with a large enough effect; inconclusive = small, poorly fitted or top-dose-only effect, or another doubt; inactive = no such curve, though single readings can be large; an effect the other way counts as inactive or inconclusive.
SMILES,CHX counter,Pf growth 48h,NS1 inh,Pf growth 96h,Giardia FBPA inh,Shiga toxin inh
O=C1c2ccccc2C(=O)C1(CO)c1ccccc1,34,n,x,n,n,106
COc1ccc(C(=O)Nc2cc(Cl)ccc2Cl)c(OC)n1,17.8,n,n,n,n,n
C=CCNC(=O)CC1C(=O)NCCN1Cc1c(F)cccc1Cl (centres undefined),n,n,n,u,n,n
CN(Cc1ccccc1)C(=O)c1ccc(NC(=O)Cc2cccc(NC(=O)C3CCCN(C(=O)C4CCCC4)C3)c2)cc1 (centres undefined),x,12µM,x,n,x,x
CCOC(=O)c1[nH]c2c(c1-c1ccc(OC)cc1)C(=O)CC(c1ccc(OC)c(OC)c1)C2 (centres undefined),n,u,n,8.3µM,n,n
CS(=O)(=O)OCC(O)C(O)COS(C)(=O)=O (centres undefined),x,n,x,n,x,x
CCS(=O)(=O)N1Cc2ccccc2CC1C(=O)Nc1cccc(C)c1 (centres undefined),37.3,n,x,n,n,120.1
C=C(Cl)COc1ccc2c(C)cc(=O)oc2c1,23,n,n,n,n,+
CC1CCCN(C(=O)NC2CC(=O)N(c3ccc4c(c3)OCCO4)C2)C1 (centres undefined),x,u,x,n,x,x
Cc1ccc2c(c1)c1c(n2CC(O)Cn2ccnc2C)C(=O)CCC1 (centres undefined),n,u,n,n,n,n
CC(C)Nc1nc(Cl)nc(NNC(=O)C(C)Oc2ccccc2)n1 (centres undefined),n,n,n,1.7µM,n,n
CCCCn1c(C)cc2c(c1=O)[C@H]1O[C@](CCCC)(Cc3cc(OC)c(OC)cc31)O2,n,n[5.75 µM],n,u,n[12.9 µM],n
COc1ccc(NC2C[C@H]3CCCC(=O)N4CC[C@@H](C2)[C@@H]34)cc1 (some centres undefined),n,x,x,x,n,n
CCOc1ccc(/C=N/NC(=O)CC(=O)Nc2ccc(Cl)c(Cl)c2)cc1,n,n,n,u,n,n
CCOc1ccccc1CN1CCN(CCCc2ccccc2)CC1CCO (centres undefined),n,n,n,n,n,x
C/C(=N\NC(=O)c1ccccc1)c1ccccc1Br,58.1,n,n,n,n,66.9
CCCC1Cc2c(sc3nc(SC)nc(N)c23)CO1 (centres undefined),n,n,n,n,n,n
CC(=O)c1ccc(Nc2c3c(c(C#N)c4nc5ccccc5n24)CCC3)cc1,n,3.3µM,n,n,n,n
COc1ccc(N2C(=O)[C@@H]3[C@H](C2=O)[C@H]2C=CC=NN2[C@@H]3C(=O)Nc2ccc(Cl)cc2)cc1,n,u,n,n,u,n
Cc1cccc(CNc2ccnc(-c3cccc(C#N)c3)n2)c1,x,x,x,x,n,x
Cc1cccc(N2CCN(C(=S)Nc3ccc4nc(N5CCN(C)CC5)cc(C)c4c3)CC2C)c1 (centres undefined),n,u,n,9.3µM,n,n
COc1cccc(CNn2c(-c3cccc(C)c3)nc3ccccc3c2=O)c1,19.0,x,n,9.28µM,n,n
CC1CC(C)CN(C(=O)c2cccc(N3C(=O)c4ccccc4C3=O)c2)C1 (centres undefined),x,n,x,u,x,x
Cc1c(Cl)cccc1NC(=O)CN(C1CCCCC1)S(C)(=O)=O,n,n,n,u,n,n
CCN(Cc1ccncc1)C(=O)CCc1nnc(CCC2CCCCC2)o1,23,u,n,u,n,39
SMILES,CHX counter,Pf growth 48h,NS1 inh,Pf growth 96h,Giardia FBPA inh,Shiga toxin inh
CCn1ncc(C(=O)Nc2ccccc2C)c1C,n,n,n,n,n,n
CCNc1nc(NC(C)(C)C)nc(N2CCCC2)n1,n,1.5µM,n,n,n,n
COc1ccc(CNC(=O)c2cc(-c3ccncc3)nc3c(C)cc(C)cc23)cc1OC,n,u,n,n,n,n
C/C(CCC(=O)OC[C@@H]1O[C@H](C#Cc2ccccc2)C=C[C@@H]1Oc1ccc(C)cc1)=N/O[C@@H](C)c1cn([C@H](CO)Cc2ccccc2)nn1,x,x,x,x,n[12.9 µM],x
CC(OC(=O)c1cccc(S(=O)(=O)N2CCOCC2)c1)C(=O)NC1CCCCC1C (centres undefined),x,n,x,n,x,x
O=C(CC1SC(N2CCCC2)=NC1=O)Nc1ccc(C(=O)Nc2ncccc2O)cc1 (centres undefined),x,2.62µM,x,u,x,x
Cc1ccccc1NC(=S)NCc1ccc2c(c1)cc(C)n2C,n,n,u,n,n,n
CC(C)(C)c1ccc(C(=O)c2c[nH]c(C(=O)NCCCn3ccnc3)c2)cc1,n,12µM,n,7.4µM,n,n
COc1ccc(CCNC(=O)[C@H](CC(C)C)NC(=O)N2CCn3c2nc2ccccc23)cc1OC,n,u,n,u,n,n
COc1ccc2[nH]c(C)c(CCNC(=S)Nc3cccc(C)c3C)c2c1,n,u,n,n,n,n
c1ccc(COc2ccccc2CNC2CCCC2)cc1,n,u,n,5.2µM,n,n
N/C(=N\OC(=O)c1cccc2ccccc12)c1ccncc1,44.6,u,n,u,n,67.2
O=C(Nc1ccc(Cl)cc1)Nc1csc([N+](=O)[O-])c1,30,u,n,u,n,100
ClC1(Cl)CC1CSc1nnc(-c2ccncc2)o1 (centres undefined),19.3,n,n,u,n,n
O=C(Cc1ccccc1)Nc1ccc(-c2nnc(-c3ccco3)o2)cc1,17,n,n,n,n,n
CC1CCCc2sc3nc(NCc4ccco4)n4ncnc4c3c21 (centres undefined),23.5,u,n,n,n,n
CN(C)S(=O)(=O)Oc1ccc(C(=O)Nc2ccc([N+](=O)[O-])cc2)cc1,n,n,x,n,n,n
CCn1c(=N)n(CC(=O)c2ccco2)c2ccccc21,n,n,n,x,n,n
Cc1ccsc1/C=N/Nc1ccc(F)cc1F,44,u,n,u,n,91
CC(C)C/C=C1\CCc2c([nH]c3ccccc23)C1=O,45.9,n,n,n,n,88.4
CCCc1nc(-c2ccc(-c3ccc(F)cc3)cc2)no1,18,x,n,u,n,n
O=C(COC(=O)c1ccc(F)cc1F)NC1CC1,n,n,x,n,n,n
Cn1c(=O)c2c(ncn2CCOC(=O)C(C)(C)Oc2ccc(Cl)cc2)n(C)c1=O,x,n,x,n,x,x
O=c1cc(C(F)(F)F)[nH]c2c(OC(F)(F)F)cccc12,n,n,n,u,n,n
